These results are taken from article PMC4336329 (PLoS ONE, 2015).

The campaign covered roughly 310,000 compounds. About 14,000 (4.5%) showed an effect of 50% or more. The effect is printed as a negative number. Many of the other results were omitted from the sample, so strong results are more common in it than they were.
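Note: peak tail current of the secondary pulse compared with the same well before compound.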

The experiment deals with human ether-à-go-go-related gene (hERG) potassium channel (human, UniProt Q12809). Put plainly: primary screen, population patch clamp on CHO cells stably expressing hERG; higher = less effect of the substance.
Chain of human ether-à-go-go-related gene (hERG) potassium channel (Q12809 whole entry, looked up): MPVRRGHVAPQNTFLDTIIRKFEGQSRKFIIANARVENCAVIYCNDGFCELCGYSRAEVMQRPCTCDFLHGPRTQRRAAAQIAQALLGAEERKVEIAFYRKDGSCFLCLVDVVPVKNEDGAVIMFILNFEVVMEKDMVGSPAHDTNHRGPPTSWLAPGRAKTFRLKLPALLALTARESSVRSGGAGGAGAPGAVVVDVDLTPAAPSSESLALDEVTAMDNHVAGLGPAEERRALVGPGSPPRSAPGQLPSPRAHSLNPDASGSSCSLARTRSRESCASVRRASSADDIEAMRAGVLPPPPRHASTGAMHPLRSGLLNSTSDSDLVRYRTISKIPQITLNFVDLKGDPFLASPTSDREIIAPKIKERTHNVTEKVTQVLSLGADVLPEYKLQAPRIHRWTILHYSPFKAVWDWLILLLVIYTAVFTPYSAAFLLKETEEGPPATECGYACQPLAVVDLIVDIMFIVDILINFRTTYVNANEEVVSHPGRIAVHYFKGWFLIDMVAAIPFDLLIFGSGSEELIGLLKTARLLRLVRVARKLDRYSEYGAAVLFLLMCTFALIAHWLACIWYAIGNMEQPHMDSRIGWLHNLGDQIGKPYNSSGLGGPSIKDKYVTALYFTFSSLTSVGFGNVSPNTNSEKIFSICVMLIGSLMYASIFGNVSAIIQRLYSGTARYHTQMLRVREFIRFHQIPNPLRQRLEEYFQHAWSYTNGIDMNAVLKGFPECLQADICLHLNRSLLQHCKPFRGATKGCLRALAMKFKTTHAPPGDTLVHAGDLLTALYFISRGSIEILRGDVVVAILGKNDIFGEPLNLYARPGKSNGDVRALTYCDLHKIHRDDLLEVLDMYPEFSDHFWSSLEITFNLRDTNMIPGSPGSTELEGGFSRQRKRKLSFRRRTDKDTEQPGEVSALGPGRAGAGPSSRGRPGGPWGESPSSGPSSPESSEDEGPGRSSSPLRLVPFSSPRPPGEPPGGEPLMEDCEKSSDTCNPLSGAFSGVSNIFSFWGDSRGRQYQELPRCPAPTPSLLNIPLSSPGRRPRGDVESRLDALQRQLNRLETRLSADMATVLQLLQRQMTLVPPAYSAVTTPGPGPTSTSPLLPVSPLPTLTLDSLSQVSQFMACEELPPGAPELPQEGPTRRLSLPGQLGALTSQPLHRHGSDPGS
`OCCC1CN(Cc2cccn2-c2ncccn2)CCN1C1CCCC1` (centres unmarked): the “hERG current change (%, negative = inhibition) at 10uM” value was -6.11%. On to `Cc1ccc(C(=O)Nc2cccc(C(F)(F)F)c2)cc1NC(=O)c1ccno1`, for which the “hERG current change (%, negative = inhibition) at 10uM” value is -67%. On to `Cc1nc(NCCc2ccc(S(N)(=O)=O)cc2)c2c(C)c(C)sc2n1`, for which the “hERG current change (%, negative = inhibition) at 10uM” value is 4.01%. As for `COCCn1cnc2c(c1=O)c1nc3ccccc3nc1n2/N=C/c1ccco1`, the “hERG current change (%, negative = inhibition) at 10uM” value is recorded as -7.29%.

In the case of `Cc1ncc(CO)c(/C=N/Nc2cccc(Cl)n2)c1O.Cl`, the “hERG current change (%, negative = inhibition) at 10uM” value amounted to 8.89%.

Turning to `CCOc1ccc(NC(=O)[C@@H]2CCCN2C(=O)c2cccs2)cc1S(=O)(=O)N1CCOCC1`, the “hERG current change (%, negative = inhibition) at 10uM” value is listed as 6.27%. On to `O=C(COc1ccccc1)N1CCN(CCN2C(=O)c3cccc4cccc(c34)C2=O)CC1`, for which the “hERG current change (%, negative = inhibition) at 10uM” value is reported as -8.43%. For the compound `CCNC(=O)CN(c1ccc(C)cc1)S(=O)(=O)c1ccc(SC)cc1`, the “hERG current change (%, negative = inhibition) at 10uM” value is listed as -19%. With `COc1ccc(C(=O)C2CCCN(C3CSCCSC3)C2)cc1OC` (centres unmarked), the “hERG current change (%, negative = inhibition) at 10uM” value is listed as -21.8%. With `O=C(C1CC1)N1CCCN(C(=O)C2CC2)CC1`, the “hERG current change (%, negative = inhibition) at 10uM” value was found to be 16.3%.

For the compound `CCc1nn2c(=O)cc(COC(=O)c3cc(Cl)c(OC)c(OC)c3)nc2s1`, the “hERG current change (%, negative = inhibition) at 10uM” value is -69.5%. In the case of `COc1ccc(S(=O)(=O)N2CCN(CC(=O)Nc3ccccc3Cl)CC2)cc1`, the “hERG current change (%, negative = inhibition) at 10uM” value is recorded as -1.6%. As to `O=C(COC(=O)C1CC1)Nc1nc(-c2ccc(F)c(F)c2)cs1`, the “hERG current change (%, negative = inhibition) at 10uM” value was 4.93%. Consider `COc1ccccc1N(CC(O)CN1CCOCC1)S(=O)(=O)c1ccccc1` (centres unmarked), for which the “hERG current change (%, negative = inhibition) at 10uM” value is listed as 12.7%. `CCOC(=O)CC(=O)CSc1nc2sc(C)cc2c(=O)n1Cc1ccco1`: the “hERG current change (%, negative = inhibition) at 10uM” value was -51.5%. Regarding `O=C(Nc1ccccn1)c1cccc(S(=O)(=O)N2CCOCC2)c1`, the “hERG current change (%, negative = inhibition) at 10uM” value was -6.45%.

As to `CCOC(=O)C1(CCC(C)C)CC(CSc2nc3ccccc3[nH]2)OC1=O` (centres unmarked), the “hERG current change (%, negative = inhibition) at 10uM” value was -25.2%. The same measure for `O.O=C(OCC1OC2C(Oc3nc(=O)ccn32)C1O)c1ccccc1` (centres unmarked): -0.213%. Regarding `CCn1c(CNC(=O)Cc2ccc(OC)cc2)nnc1SCC(=O)Nc1nccs1`, the “hERG current change (%, negative = inhibition) at 10uM” value is on record as -5.75%. For the compound `CCOc1ccc(NC(=O)/C=C/c2ccccc2)c([N+](=O)[O-])c1`, the “hERG current change (%, negative = inhibition) at 10uM” value is listed as -5.94%. For the compound `COc1ccc(CC2(CO)CCN(Cc3cc4ccccc4o3)CC2)cc1`, the “hERG current change (%, negative = inhibition) at 10uM” value was -52.2%. The same measure for `CCN(CC)S(=O)(=O)c1ccc2c(c1)N(CC(=O)N(CCc1ccncc1)C(C)C)C(=O)CO2`: -53.3%. With `Cc1ccc(CCNC(=O)C2CCN(S(=O)(=O)c3ccc4c(c3)NC(=O)CO4)CC2)cc1`, the “hERG current change (%, negative = inhibition) at 10uM” value was -1.82%.

For the compound `COc1cc(CN2CCN(Cc3cn(C)c4ccccc34)CC2CCO)cc(OC)c1` (centres unmarked), the “hERG current change (%, negative = inhibition) at 10uM” value turned out to be -43.7%. With `CCc1ccc(-c2nc(CN3CCC(C(=O)NCCc4ccc(OC)c(OC)c4)CC3)c(C)o2)cc1`, the “hERG current change (%, negative = inhibition) at 10uM” value was -76.2%.

`COc1ccc(-c2cc(C(=O)NCCCN3CCCC3=O)c3ccccc3n2)cc1OC`: the “hERG current change (%, negative = inhibition) at 10uM” value is -64.7%.
